DT40 TDP1 no CPT – qHTS for Inhibitors of human tyrosyl-DNA phosphodiesterase 1 (TDP1): qHTS in cells in absence of CPT; DT40 Tdp1-/- hTDP1 cells, no CPT, ATP luminescence, 48 h; Potency, µM (doses to about 46.2 µM), for the others: top-dose activity change, negative = growth inhibition, hits mostly inhibitors; actives 15% (n = 420,000); AID 686978, 2013; further: on the % scale 0 is the no-effect control and ±100 the full control effect; nearly all actives have a fitted effect of over 55% in size
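Stably hTDP1-transfected Tdp1-null chicken DT40 cells were treated with library compounds minus camptothecin and grown for at least 48 hr at 37 °C, after which cellular ATP was quantified by luminescence.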
ATXN viability – viability counter-screen for ATXN expression inhibitors; S2 cells (HEK-293 line with an ATXN2-luciferase reporter) viability, CellTiter-Fluor protease fluorescence, 24 h; Potency, µM (series often up to 56.7 µM), hits mostly cytotoxic; actives 0.49% (n = 400,000); further: nearly all actives have a fitted effect of over 40% in size
ATXN2 expr inh – reduces ATXN2 reporter expression in HEK-293 cells; HEK-293 ATXN2-luciferase reporter, luminescence, 24 h; Potency, µM (titrated, usually from 57 µM), without a hit: top-dose activity change, negative = inhibition, usual class: inhibitors; actives 0.72% (n = 360,000); further: on the % scale 0 is the no-effect control and ±100 the full control effect; nearly all actives have a fitted effect of over 55% in size
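ATXN2-luciferase reporter cells (luciferase flanked by upstream and downstream ATXN2 gene portions) were treated 24 h at 37 °C with compounds at up to 57 uM. SteadyGlo luminescence gave expression; GF-AFC fluorescence gave viability.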
TGFb SMAD3 inh – blocks TGF-b signaling. HepG2 CAGA-GFP TGF-b/SMAD3 reporter, GFP fluorescence, 18 h; TGF-beta stimulated, 500 pg/mL final. Potency, µM (highest dose often 46.1 µM), for inactives: at the top dose activity, negative = inhibition, usual class: inhibitors. actives 1.2% (n = 410,000); further: on the % scale 0 is the no-effect control and ±100 the full control effect; nearly all actives have a fitted effect of over 65% in size
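Read-out: total well GFP (ex488/em500-530) summed from mean per-cell fluorescence. Cells: HEPG2 CAGA-GFP, 1% FBS DMEM, 18 h at 37 degrees C with 500 pg/mL final TGF-beta. Unstimulated wells served as the full-inhibition control; stimulated DMSO wells = 0%.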
HepG2 tox – HepG2 cytotoxicity, counter-screen for TGF-b inhibitors; HepG2 CAGA-GFP viability, ATP luminescence, 18 h; Potency, µM (highest dose often 46.1 µM), for inactives: at the top dose activity change, negative = cytotoxicity, most hits filed as cytotoxic; actives 0.76% (n = 410,000); AID 588856
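HepG2 CAGA-GFP cells (1000/well, DMEM with 1% FBS) received compound, then TGF-beta at 500 pg/mL final, and were incubated 18 hours at 37 degrees C. Viability was read by CellTiter-Glo luminescence. Media-only wells were set as complete cell-killing and DMSO as no toxicity.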
TDP1 cell CPT – DT40-hTDP1 cell growth loss with CPT; actives 12% (n = 420,000); Potency, µM (highest dose often 46.2 µM), inactives show at the top dose activity change, negative = growth inhibition, hits mostly inhibitors; chicken DT40 Tdp1-/-;hTDP1 cells + 20 nM CPT, ATP luminescence, 48 h; further: on the % scale 0 is the no-effect control and ±100 the full control effect; nearly all actives have a fitted effect of over 55% in size
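Chicken DT40 Tdp1-/- cells stably complemented with human TDP1 were seeded at 400 cells/well in medium containing 20 nM camptothecin, exposed to pin-transferred compounds, and grown at 37 °C for at least 48 hr. Viability was read as ATP luminescence.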
Numbers without * were called inactive; i = inactive; ? = inconclusive; / = no result shown; ! = repeats disagree; [ ] = another dose, or the depositor's remark. An excerpt weighted towards active compounds, which were near 17% of everything screened. The call rests on the fitted dose curve; in most records, active means well fitted curve in the direction sought with a large enough effect; inconclusive means small, poorly fitted or top-dose-only effect, or another doubt; inactive means no such curve, though single readings can be large; an effect the other way counts as inactive or inconclusive. Potency means the concentration at half of the fitted maximal effect.

SMILES	DT40 TDP1 no CPT	ATXN viability	ATXN2 expr inh	TGFb SMAD3 inh	HepG2 tox	TDP1 cell CPT
CC(C)NC(=O)c1ccc(COc2ccc(C(C)(C)C)cc2)o1	13µM*	i	32.0%	-5.7%	-14.0%	?
CC(C)C(=O)N1CCCC1(C)C(=O)Nc1ccc(-n2cccc2)cc1 (centres undefined)	-6.4%	i	0.9%	-9.5%	1.4%	3.7%
O=C1OC(N2C(=O)CC[C@H]2C(=O)Nc2cccc(F)c2)c2ccccc21 (some centres undefined)	7.0%	i	-3.7%	-0.7%	-7.3%	3.4%
CCN1CCN(c2ccc(S(=O)(=O)N3CCCCC3)cc2NC(=O)c2cccc(OC(F)F)c2)CC1	20.6µM*	i	4.5%	6.7%	0.0%	?
COc1ccc(C2(c3ccc(OC)cc3)NC(=O)N(CC(=O)Nc3ccc(OC)c(OC)c3)C2=O)cc1	?	i	-8.4%	-18.6%	-6.9%	-4.8%
COc1ccc(NC(=O)c2ccccc2NS(C)(=O)=O)cc1OC	10.3µM*	i	4.0%	-0.3%	4.1%	20.6µM*
OC(c1ccc(F)c(F)c1)c1nc(-c2ccc3ccccc3c2)cs1 (centres undefined)	?	?	18.3%	?	-61.4%	?
O=C(N/N=C/c1ccc(O)cc1)Nc1cccc2nsnc12	20.6µM*	/	3.7%	0.0%	-17.6%	-11.7%
NS(=O)(=O)c1ccc(CCNC(=O)/C=C/c2ccc([N+](=O)[O-])cc2)cc1	14.6µM*	i	-20.1%	-27.2%	-1.8%	?
CN(C)c1ccc(-c2ccnc3c2CC(C)(C(=O)NCc2cccs2)O3)cc1 (centres undefined)	13µM*	i	-36.7%	-27.8%	-24.6%	16.4µM*
CCOc1ccc(-c2cc(NC(=O)Nc3ccc(Cl)cc3)c(C(=O)OC)s2)cc1	20.6µM*	/	/	-4.8%	-0.5%	?
O=C(NC1CCCC1)C(c1cccs1)N(Cc1ccco1)C(=O)Cn1nnc(-c2cccs2)n1 (centres undefined)	?	i	-4.0%	-18.0%	-12.0%	20.6µM*
CC1=CC(=O)C=CC1=Nc1ccc(N(C)C)cc1	0.92µM*	?	?	25.1µM*	-90.5%	1.03µM*
COC(=O)[C@H](Cc1ccccc1)NC(=O)CC[C@H]1O[C@@H](n2ccc(=O)[nH]c2=O)[C@H](O)[C@@H]1O	16.4%	i	1.6%	-0.7%	-4.0%	1.9%
COc1cc(Br)cc(C(c2c(C)n(C)n(-c3ccccc3)c2=O)c2c(C)n(C)n(-c3ccccc3)c2=O)c1O	-26.6%	i	-26.6%	-7.3%	-25.8%	2.1%
CCCC(C(=O)NC1CCCC1)N(C(=O)c1snc(C(N)=O)c1N)c1ccc(F)cc1 (centres undefined)	-25.7%	i	-11.7%	20.2%	3.5%	-9.7%
CCn1nc(C)cc1C(=O)NCC1Cc2cc(C)cc(-c3ccccc3C(=O)OC)c2O1 (centres undefined)	?	i	/	/	/	?
NC(Cc1ccccc1)C(=O)O (centres undefined)	-2.7%	/	/	/	/	-1.7%
NC(N)=NC(N)=Nc1ccc(SC(F)(F)F)cc1	9.2µM*	i	-21.5%	-12.3%	-26.5%	10.3µM*
COc1ccc(N2CCN(C(=O)c3ccc(Oc4ccc(C(F)(F)F)cn4)cc3)CC2)cc1	23.1µM*	i	-12.5%	10.6%	-31.1%	?
COCCn1nnnc1C(c1ccc(OC)cc1)N1CCC(C)CC1 (centres undefined)	-25.0%	i	-3.9%	22.0%	20.3%	?
Cc1ccc(/C=C/C(=O)NCC2COc3ccccc3O2)o1 (centres undefined)	16.4µM*	i	-21.8%[11.3 µM]	?	5.3%	16.4µM*
CN(CCc1ccccc1)C(=O)c1ccc(NC(=O)Cc2ccc(NC(=O)C3CCCN(C(=O)C4CCCCC4)C3)cc2)cc1 (centres undefined)	?	?	-18.2%	-6.2%	-12.6%	?
COCCNc1nc(Nc2ccc(C(=O)OC)cc2)c2sccc2n1	16.4µM*	i	?	27.7%	-30.8%	11.6µM*
CC(C)(C)OC(=O)N1CCCC(C(=O)Nc2cccc(C(=O)NCCCc3ccccc3)c2)C1 (centres undefined)	?	?	?	-21.9%	-7.0%	?
SMILES	DT40 TDP1 no CPT	ATXN viability	ATXN2 expr inh	TGFb SMAD3 inh	HepG2 tox	TDP1 cell CPT
O=C(NCCc1csc(-c2ccc(F)cc2)n1)c1cccc(F)c1	18.4µM*	?	28.2µM*	?	-36.2%	?
NC(=O)CC(NC(=O)Cc1ccc(Br)cc1)c1ccc(NCc2ccc(F)c(F)c2)c([N+](=O)[O-])c1 (centres undefined)	?	?	?	?	-52.4%	16.4µM*
COc1cc(C(=O)Nc2ccc(Cl)c(C(F)(F)F)c2)cc(OC)c1OC	23.1µM*	i	4.6%	0.0%	8.4%	14.6µM*
CS(=O)(=O)c1ccccc1-c1nnc(NC(=O)Cc2ccccc2)o1	-1.4%	i	-6.5%	?	-28.4%	-13.4%
CCOc1ccccc1OCC(=O)Nc1cccc(S(=O)(=O)N2CCCCCC2)c1	?	i	-15.1%	5.0%	-16.8%	?
C=CCn1c(SCC(=O)NC2CCCc3ccccc32)nnc1-c1ccncc1 (centres undefined)	?	i	5.8%	-1.5%	2.1%	?
CCOc1ccc(-n2nc(CO)c(C(=O)NCc3ccccn3)n2)cc1	?	/	/	?	-3.5%	?
COc1ccc(C)cc1NC(=O)c1c(C)oc2ncn(CC(C)C)c(=O)c12	23.1µM*	?	-36.1%	-14.2%	-22.6%	?
O=S(=O)(c1ccccc1)c1cccc(S(=O)(=O)N2CCCCC2)c1	?	i	6.5%	-14.4%	-13.7%	?
CCOc1ccc2nc(NC(=O)c3ccoc3C)sc2c1	8.2µM*	i	1.8%	-15.4%	1.78µM*	9.2µM*
CN1CCN(S(=O)(=O)c2cccc(S(=O)(=O)c3ccc(Cl)cc3)c2)CC1	16.4µM*	i	-25.3%	8.0%	-19.3%	?
CCc1nnc(NC(=O)c2ccc(Cl)nc2)s1	4.2%	i	7.2%	3.6%	-0.2%	-26.7%
Cc1nn(CC(=O)NCCCN2CCC(Cc3ccccc3)CC2)c(=O)c2cc(-c3ccccc3)nn12	18.4µM*	i	/	-0.3%	-18.2%	18.4µM*
COc1ccc(/C=C/C(=O)NC(=S)Nc2cc3oc4ccccc4c3cc2OC)cc1	?	?	?	13.1%	1.0%	9.2µM*
O=C(OCc1cccc([N+](=O)[O-])c1)c1ccc2ccccc2n1	11.7%	i	-13.3%	-11.1%	-4.5%	4.0%
CCC(=O)OCC(=O)Nc1ccc(OC)cc1[N+](=O)[O-]	-13.8%	i	2.3%	15.2%	7.2%	22.2%
O=C(NCC1CCCO1)C(c1cccs1)N(C(=O)Cn1nnc(-c2cccs2)n1)C1CCCC1 (centres undefined)	-11.7%	i	0.7%	-15.0%	-6.2%	-17.2%
CCN(CC)C(=O)Cn1c(=O)n(-c2ccc(Cl)c(Cl)c2)c(=O)c2c(C)c(C(=O)N(CC)CC)sc21	15.5%	i	-1.2%	-4.0%	-7.8%	6.3%
CCCn1c(NC(=O)c2ccc([N+](=O)[O-])o2)nc2ccccc21	?	i	-34.9%	-21.3%	-45.9%	20.6µM*
